The results in this text go back to PubChem BioAssay (NCI).

The panel holds about 83,000 compounds, 20% with a hit somewhere; the sample as a whole holds those more often.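 A percent growth of 40 corresponds to 60% growth inhibition; 0 means no net growth; -100 means all cells died. Active threshold: below 10.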 Unmarked numbers belong to inactive results. Active and inactive are the calls of the source.

Some test systems named below: T-47D breast; BT-549 breast; MDA-MB-435 melanoma; SW-620 colon; MCF7 breast; HCT-116 colon; HCC-2998 colon; KM12 colon.
Assay in all cases: NCI-60 one-dose screen, 48 h (100 = growth as untreated, 0 = no growth, -100 = all killed)
Common to all, as to settings: 10 µM unless noted

Regarding `Cc1nc2c(c(=O)[nH]1)C(c1ccccc1)c1ccc3ccccc3c1O2` (configuration not stated), the growth in the assay with T-47D breast is 39.1%; with BT-549 breast, 34.1%; in the assay with MDA-MB-435 melanoma, -16.2% (active); in the assay on SW-620 colon, 20.9%; in the assay on MCF7 breast, 11.4%; in the assay with HCT-116 colon it was 21.3%. The growth was 56.6% in the assay with HCC-2998 colon and 26.2% with KM12 colon.
Regarding `COc1ccc(/C(C)=C(/c2ccc(OCCCN(C)C)cc2)c2ccc(OC(=O)c3ccccc3)cc2)cc1`, the growth was 49.7% with T-47D breast; 87% with BT-549 breast; 85% in the assay with MDA-MB-435 melanoma; 88.8% in the assay on SW-620 colon; 31% in the assay with MCF7 breast; 48.6% with HCT-116 colon. For the same molecule, the growth is 88.3% in the assay with HCC-2998 colon and 75.2% in the assay on KM12 colon.
Turning to `CCOC(=O)C1=C(C)C(Cl)=N/C1=C\c1[nH]c(Cl)c(C)c1C(=O)OCC`, the growth in the assay on T-47D breast was 94.9%; in the assay on BT-549 breast it was 91.2%; with MDA-MB-435 melanoma it was 103%; in the assay on SW-620 colon it was 106%; in the assay with MCF7 breast it was 90.3%; in the assay with HCT-116 colon, 84.5%. Further, the growth with HCC-2998 colon is 130%; with KM12 colon, 100%.
On to `O=C1Nc2c(C(=O)O)cccc2/C1=N/c1n[nH]c(=S)s1`, for which the growth with T-47D breast is 68.4%; in the assay with BT-549 breast it was 116%; with MDA-MB-435 melanoma it was 88.4%; with SW-620 colon, 88.1%; in the assay on MCF7 breast, 80.8%; with HCT-116 colon it was 96.2%. The growth with HCC-2998 colon is 103%; in the assay with KM12 colon, 75.4%.
Turning to `CCOC(=O)CC1CSC(Nc2ccccc2)=N1` (configuration not stated), the growth in the assay with T-47D breast was 87.9%; in the assay with BT-549 breast it was 114%; in the assay with MDA-MB-435 melanoma, 105%; in the assay on SW-620 colon, 108%; with MCF7 breast, 89.7%; in the assay with HCT-116 colon, 107%. The growth is 102% in the assay with HCC-2998 colon and 99% in the assay with KM12 colon.
As for `CCNc1ccc(-c2nc3ccccc3n3cccc23)cc1`, the growth in the assay with T-47D breast is 55.1%; in the assay with BT-549 breast, 90.4%; in the assay on MDA-MB-435 melanoma, 80.7%; in the assay with SW-620 colon, 92.5%; in the assay with MCF7 breast, 34.4%; with HCT-116 colon it was 88.9%. Besides, the growth was 92.4% in the assay with HCC-2998 colon and 72.8% with KM12 colon.
As to `CCCCNC(=O)Oc1ccc(/C(=C(/C)Cc2ccc(OC)cc2)c2ccc(OCCN3CCCCCC3)cc2)cc1`, the growth with T-47D breast was 38.8%; in the assay with BT-549 breast it was 93.2%; in the assay on MDA-MB-435 melanoma, 90.5%; with SW-620 colon, 85.9%; in the assay with MCF7 breast, 27.3%; with HCT-116 colon, 54.9%. Besides, the growth with HCC-2998 colon is 83.8%; in the assay with KM12 colon, 60.6%.
As to `CC1C(/C=N/NC(N)=S)C(C#N)(C#N)C1(C#N)C#N` (configuration not stated), the growth in the assay on T-47D breast is 84.6%; in the assay with BT-549 breast it was 110%; in the assay on MDA-MB-435 melanoma, 98.3%; in the assay with SW-620 colon, 95.8%; with MCF7 breast, 97.1%; with HCT-116 colon it was 105%. Also, the growth in the assay with HCC-2998 colon is 105%; in the assay on KM12 colon, 97%.
Regarding `O=C(O)c1ccc(-c2ccc(/C=N/Nc3nc(Nc4ccccc4)nc(N4CCCCC4)n3)o2)cc1`, the growth was 63.7% with T-47D breast; -4.12% (active) in the assay with BT-549 breast; 83.2% in the assay on MDA-MB-435 melanoma; 86.6% in the assay with SW-620 colon; 80.1% in the assay on MCF7 breast; 57.8% in the assay on HCT-116 colon. For the same molecule, the figures for the growth in the assay with HCC-2998 colon and in the assay with KM12 colon were 74.7% and 61.7%, respectively.
With `Cc1c(CN)cc(-c2ccc(Cl)cc2)n1-c1ccccc1`, the growth is 52.5% in the assay on T-47D breast; 74.9% in the assay on BT-549 breast; 97.1% in the assay on MDA-MB-435 melanoma; 89.4% in the assay with SW-620 colon; 75.1% in the assay on MCF7 breast; 67.3% in the assay on HCT-116 colon. Also, the growth in the assay with HCC-2998 colon is 107%; with KM12 colon it was 99.9%.
Turning to `N#C/C(=C\C=C\c1ccc(-c2cc(Cl)ccc2Cl)o1)c1nc2ccccc2s1`, the growth was 84.8% in the assay on T-47D breast; 104% with BT-549 breast; 102% in the assay with MDA-MB-435 melanoma; 98.1% in the assay on SW-620 colon; 83.3% in the assay with MCF7 breast; 96.6% in the assay with HCT-116 colon. Besides, the growth is 102% in the assay with HCC-2998 colon and 106% with KM12 colon.
Turning to `Cn1cc(-c2nn3cc(-c4cccs4)nc3s2)c2cc(F)ccc21`, the growth was 45% in the assay with T-47D breast; 43.1% in the assay on BT-549 breast; -43.4% (active) with MDA-MB-435 melanoma; 12.4% in the assay with SW-620 colon; 21.4% in the assay with MCF7 breast; 14.2% in the assay with HCT-116 colon. Moreover, the growth is 66.8% with HCC-2998 colon and 22.2% in the assay on KM12 colon.
As to `Cc1ccc2nc(-c3ccc(C(=O)NNC(=S)Nc4ccccc4)cc3)[nH]c2c1`, the growth in the assay on T-47D breast is 86.3%; in the assay with BT-549 breast, 90.6%; with MDA-MB-435 melanoma it was 97.8%; in the assay on SW-620 colon, 108%; with MCF7 breast it was 79.5%; with HCT-116 colon it was 84.6%. For the same molecule, the growth in the assay with HCC-2998 colon was 103%; with KM12 colon, 94.8%.
With `CCOC(=O)c1ccccc1-c1c2ccc(=[N+](C)C)cc-2oc2cc(N(C)C)ccc12`, the growth was 6.72% (active) in the assay with T-47D breast; -10.1% (active) in the assay on BT-549 breast; 11.8% with MDA-MB-435 melanoma; 15% in the assay with SW-620 colon; 3.95% (active) in the assay with MCF7 breast; 4.32% (active) in the assay on HCT-116 colon. In addition, the growth in the assay on HCC-2998 colon is 96.9%; in the assay with KM12 colon, 7.32% (active).
